Assay results published in PubChem BioAssay (NCI).
Compounds without any hit were thinned out: in the full panel of roughly 79,000, 15% have a hit. Active and inactive are the calls of the source. No stated cut-off is given here; in the data, active means growth inhibition above about 70%; inactive means the rest.

How the values were obtained:
[1] = NCI Yeast Anticancer Drug Screen. Data for the rad52 strain (AID 147);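 further: 0% = growth of vehicle-treated control cultures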; conditions: S. cerevisiae rad52 mutant growth inhibition, stronger effect = higher value
Procedure, shortened: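 Yeast strain carrying a DNA damage repair alteration was exposed to test compounds. Growth inhibition was measured relative to vehicle-treated controls.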

[2] = NCI Yeast Anticancer Drug Screen. Data for the wt1 strain (AID 149);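 further: 0% = growth of vehicle-treated wt1 cultures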; conditions: S. cerevisiae wt1 strain (SPY 50644) growth inhibition, stronger effect = higher value
Procedure, shortened: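 Vehicle-normalised growth inhibition; strain wt1; compound exposure.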

[3] = NCI Yeast Anticancer Drug Screen. Data for the rad50EPP+ strain (AID 151);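 further: 0% = growth of vehicle-treated control cultures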; conditions: S. cerevisiae rad50 mutant strain, stronger effect = higher value
Procedure, shortened: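 Yeast strain carrying rad50 alteration (rad50EPP+) exposed to compounds; growth inhibition measured relative to vehicle-treated controls.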

[4] = NCI Yeast Anticancer Drug Screen. Data for the rad50 strain (AID 155);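 further: 0% = growth of vehicle-only cultures of the same strain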; conditions: S. cerevisiae rad50 strain growth inhibition, stronger effect = higher value
Procedure, shortened: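 A DNA repair-deficient yeast mutant serves as the test organism; compound-induced growth inhibition is calculated against vehicle-treated cells.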

[5] = NCI Yeast Anticancer Drug Screen. Data for the mec2-1 strain (AID 157); conditions: S. cerevisiae mec2-1 strain, stronger effect = higher value
Procedure, shortened: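 mec2-1 yeast strain, carrying an alteration in DNA damage repair or cell cycle control, was exposed to compounds; growth inhibition was measured relative to vehicle-treated controls.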

[6] = NCI Yeast Anticancer Drug Screen. Data for the rad14 strain (AID 159);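 further: 0% = growth of vehicle-treated control cultures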; conditions: S. cerevisiae rad14 strain growth inhibition, stronger effect = higher value
Procedure, shortened: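 Vehicle-treated cultures served as the baseline for growth inhibition of a DNA repair-mutant yeast strain exposed to each compound.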

[7] = NCI Yeast Anticancer Drug Screen. Data for the sgs1 mgt1 strain (AID 161);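 further: 0% = growth of cultures given vehicle only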; conditions: S. cerevisiae sgs1 mgt1 strain, stronger effect = higher value
Procedure, shortened: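 Growth of a repair-deficient yeast mutant was monitored after compound treatment and expressed as inhibition relative to vehicle-treated cultures.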

[8] = NCI Yeast Anticancer Drug Screen. Data for the CLN2oe strain (AID 163);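 further: 0% = growth of vehicle-only control cultures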; conditions: S. cerevisiae CLN2oe strain, stronger effect = higher value
Procedure, shortened: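 Yeast cells carrying a defined cell-cycle control alteration were exposed to test compounds. Growth inhibition was scored against vehicle-treated control cultures.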

[9] = NCI Yeast Anticancer Drug Screen. Data for the cln2 rad14 strain (AID 165);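 further: 0% = growth equal to vehicle treated cultures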; conditions: S. cerevisiae cln2 rad14 strain, stronger effect = higher value
Procedure, shortened: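 Yeast carrying cln2 and rad14 alterations (cell cycle control and DNA damage repair) were exposed to compounds. Growth inhibition was measured against vehicle-treated controls.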

[10] = NCI Yeast Anticancer Drug Screen. Data for the bub3 strain (AID 167); conditions: S. cerevisiae bub3 mutant strain, stronger effect = higher value
Procedure, shortened: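 Inhibition values come from growth of compound-treated mutant yeast normalised to vehicle-treated controls.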

[11] = NCI Yeast Anticancer Drug Screen. Data for the wt2 strain (AID 169);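 further: 0% = growth of vehicle-treated yeast cultures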; conditions: S. cerevisiae wt2 strain growth inhibition, stronger effect = higher value
Procedure, shortened: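 Yeast cells were exposed to test compounds, and growth inhibition was measured relative to vehicle-treated controls.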

[12] = NCI Yeast Anticancer Drug Screen. Data for the mlh1 strain (AID 171);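 further: 0% = growth of vehicle-treated control cultures of the same strain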; conditions: S. cerevisiae mlh1 strain growth inhibition, stronger effect = higher value
Procedure, shortened: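 Yeast carrying a defined genetic alteration in DNA damage repair or cell cycle control were exposed to test compounds. Growth inhibition was measured relative to vehicle-treated controls.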

[13] = NCI Yeast Anticancer Drug Screen. Data for the sgs1 strain (AID 173);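 further: 0% = growth of vehicle-only control cultures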; conditions: S. cerevisiae sgs1 mutant, stronger effect = higher value
Procedure, shortened: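 Yeast mutant strains carrying defined defects in DNA damage repair or cell cycle control were exposed to test compounds. Growth inhibition was scored against vehicle-treated controls.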

[14] = NCI Yeast Anticancer Drug Screen. Data for the mlh1 rad18 strain (AID 175); conditions: S. cerevisiae mlh1 rad18 strain growth inhibition, stronger effect = higher value
Procedure, shortened: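 Growth inhibition of the yeast strain was measured after compound exposure and expressed relative to vehicle-treated controls. The strain carries defined defects in DNA damage repair.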

[15] = NCI Yeast Anticancer Drug Screen. Data for the rad18 strain (AID 177); conditions: S. cerevisiae rad18 mutant growth inhibition, stronger effect = higher value
Procedure, shortened: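 Yeast carrying a defined DNA damage repair alteration were exposed to compounds. Growth inhibition was expressed relative to vehicle-treated controls.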

[16] = at 5.0 µM (retest, dose inferred, filed as 0.5)
[17] = at 50.0 µM (retest, dose inferred, filed as 5.0)

Measured: growth inhibition

CCCCCNC(=O)c1c(O)[nH]c(=S)[nH]c1=O
inactive: [1]; at 1.2 µM -6% | [1]; at 3.7 µM -15% | [1]; at 11.0 µM 23% | [2]; at 1.2 µM -3% | [2]; at 3.7 µM 9% | [2]; at 11.0 µM 15% | [2]; at 33.0 µM 68% | [3]; at 1.2 µM -25% | [3]; at 3.7 µM -23% | [3]; at 11.0 µM -16% | [3]; at 33.0 µM 30% | [4]; at 1.2 µM 5% | [4]; at 3.7 µM 14% | [4]; [16] 61% | [4]; at 11.0 µM 64% | [5]; at 1.2 µM -14% | [5]; at 3.7 µM -5% | [5]; [16] 8% | [5]; at 11.0 µM 25% | [6]; at 1.2 µM 16% | [6]; at 3.7 µM 64% | [7]; [16] 26% | [8]; at 1.2 µM 4% | [8]; at 3.7 µM -7% | [8]; at 11.0 µM 2% | [8]; at 33.0 µM 53% | [9]; [16] 6% | [9]; [17] 60% | [9]; at 50.0 µM 61.3% | [10]; at 1.2 µM -17% | [10]; at 3.7 µM -1% | [10]; [16] 65% | [10]; at 11.0 µM 65% | [11]; at 1.2 µM -32% | [11]; at 3.7 µM -1% | [11]; at 11.0 µM 56% | [12]; at 1.2 µM 13% | [12]; at 3.7 µM 46% | [13]; at 1.2 µM -10% | [13]; at 3.7 µM 0% | [14]; [16] 42% | [14]; [17] 47% | [15]; at 1.2 µM -12% | [15]; at 3.7 µM 2% | [15]; at 11.0 µM 45%
active: [1]; at 33.0 µM 89% | [1]; at 100.0 µM 94% | [2]; at 100.0 µM 88% | [3]; at 100.0 µM 78% | [4]; at 33.0 µM 95% | [4]; [17] 93% | [4]; at 50.0 µM 88.1% | [4]; at 100.0 µM 96% | [5]; at 33.0 µM 87% | [5]; [17] 92% | [5]; at 50.0 µM 87.7% | [5]; at 100.0 µM 92% | [6]; at 11.0 µM 91% | [6]; at 33.0 µM 96% | [6]; at 100.0 µM 96% | [7]; [17] 87% | [7]; at 50.0 µM 92.2% | [8]; at 100.0 µM 83% | [10]; at 33.0 µM 87% | [10]; [17] 94% | [10]; at 50.0 µM 88.6% | [10]; at 100.0 µM 93% | [11]; at 33.0 µM 91% | [11]; at 100.0 µM 94% | [12]; at 11.0 µM 90% | [12]; at 33.0 µM 96% | [12]; at 100.0 µM 96% | [13]; at 11.0 µM 79% | [13]; at 33.0 µM 94% | [13]; at 100.0 µM 96% | [14]; at 50.0 µM 90.1% | [15]; at 33.0 µM 86% | [15]; at 100.0 µM 94%
